Laboratory results reported in PubChem BioAssay AID1159580 (chemical genetic matrix, 2015).
“And” between values parts separate entries of the source, which are not always exact repeats. Identical values can stand only once. The whole screen tested about 5,500 compounds, of which about 2,000 (36%) were called active. Inconclusive results (about 18%) are left out. No stated cut-off is given here; in the data, active means normalized growth mostly below about 0.91 (no sharp cut-off); inconclusive means no clear call, values can overlap the other calls; inactive means mostly above about 0.92. Some of the results follow.

Experiment: chemical genetic growth profiling, strain panel (AID 1159580);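 further: tested at 20 µM; growth read once vehicle control cultures reached saturation at 30 °C; 1 = growth at the plate median or of vehicle wells; lower values mean less growth of the strain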
Details: S. cerevisiae deletion strains, growth OD

Measured: normalized growth

Nc1ccc(S(=O)(=O)Nc2ccccn2)cc1
inactive: locus YAL013W, strain DEP1, active compounds read low 1.02 | locus YAL021C, strain ccr4, active compounds read low 1 | locus YAL026C, strain drs2, active compounds read low 1.01 | locus YAL030W, strain snc1, active compounds read low 1.01 | locus YBL061C, strain skt5, active compounds read low 1.01 | locus YBR009C, strain hhf1, active compounds read low 0.983 | locus YBR021W, strain FUR4, active compounds read low 1.04 | locus YBR023C, strain chs3, active compounds read low 1.01 | locus YBR171W, strain sec66, active compounds read low 1.01 | locus YBR229C, strain ROT2, active compounds read low 1.01 | locus YBR231C, strain swc5, active compounds read low 1.03 | locus YBR279W, strain paf1, active compounds read low 1.01 | locus YCL011C, strain gbp2, active compounds read low 0.99 | locus YCL016C, strain dcc1, active compounds read low 1 | locus YCL029C, strain bik1, active compounds read low 1 | locus YCL069W, strain vba3, active compounds read low 1 | locus YCR088W, strain abp1, active compounds read low 1 | locus YDL005C, strain med2, active compounds read low 1.02 | locus YDL035C, strain GPR1, active compounds read low 1.01 | locus YDL040C, strain nat1, active compounds read low 1.01 | locus YDL074C, strain BRE1, active compounds read low 1.02 | locus YDL101C, strain DUN1, active compounds read low 1 | locus YDL134C, strain PPH21, active compounds read low 1.01 | locus YDL185W, strain tfp1, active compounds read low 0.982 | locus YDL192W, strain arf1, active compounds read low 0.996 | locus YDR001C, strain nth1, active compounds read low 1.01 | locus YDR069C, strain doa4, active compounds read low 1.02 | locus YDR101C, strain arx1, active compounds read low 0.987 | locus YDR137W, strain rgp1, active compounds read low 1.01 | locus YDR159W, strain sac3, active compounds read low 0.986 | locus YDR162C, strain NBP2, active compounds read low 1 | locus YDR195W, strain ref2 1.04 | locus YDR297W, strain sur2, active compounds read low 1.01 | locus YDR318W, strain mcm21, active compounds read low 0.988 | locus YDR334W, strain swr1, active compounds read low 1.01 | locus YDR335W, strain msn5, active compounds read low 1.01 | locus YDR388W, active compounds read low 0.988 | locus YDR392W, strain spt3, active compounds read low 0.951 | locus YDR502C, strain sam2, active compounds read low 0.996 | locus YEL003W, strain gim4, active compounds read low 1.02 | locus YEL037C, strain rad23, active compounds read low 1.01 | locus YEL061C, strain CIN8 (second series), active compounds read low 1.01 | locus YEL061C, strain CIN8, active compounds read low 1.01 | locus YER015W, strain faa2, active compounds read low 1.02 | locus YER016W, strain bim1, active compounds read low 0.996 | locus YER110C, active compounds read low 0.993 | locus YER111C, strain swi4, active compounds read low 1.01 | locus YER155C, strain BEM2 (second series), active compounds read low 1.01 | locus YER155C, strain BEM2, active compounds read low 1.01 | locus YER167W, strain BCK2, active compounds read low 1 | locus YFR010W, strain ubp6, active compounds read low 1.02 | locus YGL078C, strain dbp3, active compounds read low 1 | locus YGL086W, strain mad1, active compounds read low 1 | locus YGL167C, strain pmr1, active compounds read low 1.02 | locus YGL173C, strain kem1, active compounds read low 1.02 | locus YGL227W, strain vid30, active compounds read low 1.02 | locus YGL240W, strain doc1, active compounds read low 1.02 | locus YGL248W, strain PDE1, active compounds read low 1.02 | locus YGL253W, strain hxk2, active compounds read low 0.999 | locus YGR135W, strain pre9, active compounds read low 1.01 | locus YGR229C, strain SMI1, active compounds read low 1.02 | locus YGR252W, strain gcn5, active compounds read low 1.03 | locus YHR013C, strain ard1, active compounds read low 1.01 | locus YHR027C, strain rpn1, active compounds read low 1.01 | locus YHR030C, strain SLT2, active compounds read low 1.01 and 0.97 | locus YHR079C, strain IRE1 (second series), active compounds read low 0.992 | locus YHR079C, strain IRE1, active compounds read low 0.985 | locus YHR094C, strain hxt1, active compounds read low 0.99 | locus YHR129C, strain ARP1, active compounds read low 1.02 | locus YHR142W, strain chs7, active compounds read low 0.98 | locus YHR200W, strain rpn10, active compounds read low 0.986 | locus YIL066C, strain RNR3, active compounds read low 1.01 | locus YIL073C, strain SPO22, active compounds read low 0.989 | locus YIL125W, strain kgd1, active compounds read low 0.983 | locus YIR030C, strain dcg1, active compounds read low 0.996 | locus YJL092W, strain hpr5, active compounds read low 1.02 | locus YJL095W, strain BCK1 (second series), active compounds read low 1.01 | locus YJL095W, strain BCK1, active compounds read low 1.02 and 0.979 | locus YJL115W, strain asf1, active compounds read low 1.01 | locus YJL129C, strain trk1, active compounds read low 1.02 | locus YJL134W, strain LCB3, active compounds read low 1 | locus YJL154C, strain vps35, active compounds read low 1.02 | locus YJL164C, strain tpk1, active compounds read low 0.972 | locus YJL166W, strain qcr8, active compounds read low 1.02 | locus YJL168C, strain set2, active compounds read low 0.99 | locus YJL187C, strain SWE1 (second series), active compounds read low 1.01 | locus YJR043C, strain POL32, active compounds read low 1 | locus YJR066W, strain TOR1, active compounds read low 0.928
